{
  "source": "paper PMC12136788",
  "binders": {"B1": {"name": "chr2:27433287:27433389:+|CDS|ENSG00000115216|unk|FALSE|unique (ssRNA)", "RNA": "GGGAGUUCUACAGUCCGACGAUCUUCCAGCAUGUCGGAGGGGGAGUCCCAGACAGUACUUAGCAGUGGCUCAGACCCAAAGGUAGAAUCCUCAUCUUCAGCUCCUGGCCUGACAUCAGUGUCACCUCCUGUGACCUCCACAACCAACAGAGGAUUGAGCAUCA"}, "B2": {"name": "chr8:6811200:6812339:-|CDS|ENSG00000275591|control|control|control (ssRNA)", "RNA": "GGGAGUUCUACAGUCCGACGAUCAUGUAGAGGCUUCUGCCCCAGUGCAGGCUUCCCUGGAAGAACCCUCAGUAUCUCAGAGCUAGAGGAGCCGCUGGAGCCCAAAAGGGAGCUAAGUCACCAUGCAGCUGUUGGUGUGUGGGUCAACAGAGGAUUGAGCAUCA"}, "B3": {"name": "chr19:58083837:58084684:-|three_prime_utr|ENSG00000121413|control|control|control (ssRNA)", "RNA": "GGGAGUUCUACAGUCCGACGAUCGCUCGCAUCCGAGGGGAGCCGCCGGAUGUGGAAGAAGACUCGGCUUUCCUGCAGCCAUUUAGUGCCGCCCCAUGCUAGGUUAUUUGACAUUGUGCAGUGUAGAGUUGCCUUAAAGUGCGUCAACAGAGGAUUGAGCAUCA"}, "B4": {"name": "chr1:211748167:211748268:-|3pUTR|ENSG00000123684|msi1|FALSE|unique (ssRNA)", "RNA": "GGGAGUUCUACAGUCCGACGAUCGUACUGCAUCAGUGAGAUGAGUAGGGUUUUUGUUUGGGAUUGUAAGACUAUUAAGAUCCUAGUAAGUCAGUGGUAGUUUACUGUGAUGUGAGCAUUGUAGAUUCCCCCGUUGUCACUAAUCAACAGAGGAUUGAGCAUCA"}, "B5": {"name": "chr17:63354981:63355093:+|CDS|ENSG00000170921|unk|total|mutant (ssRNA)", "RNA": "GGGAGUUCUACAGUCCGACGAUCCAGUCAAGGGUCCUAUCUAUAUCUGAAACUUACAUUUGACCUCACCGAGAAAGGCUAUCCCGUGUUAAAGAGCUCCCGCUACAAAGCCGUUCCUGUUUCGCUCUCAGAGGUUUAUUUACUCAACAGAGGAUUGAGCAUCA"}, "B6": {"name": "chr11:72288215:72288316:-|3pUTR|ENSG00000162129|unk|FALSE|unique (ssRNA)", "RNA": "GGGAGUUCUACAGUCCGACGAUCACCCAGCUAAUUUUUUUUGUAUUUUUAGUAAAGACGGGGUUUCACCAUGUUUGCCAGGCUAGUCUCAAACUCCUGGUCUCAAGUGAUCCACCCACCUUGGCCUCCCAGAGUGCUGAGAUUCAACAGAGGAUUGAGCAUCA"}, "B7": {"name": "chr11:107429260:107429366:-|CDS|ENSG00000152404|unk|total|mutant (ssRNA)", "RNA": "GGGAGUUCUACAGUCCGACGAUCGAGGAAACCCACAUAUUCAGAUAAAGCACAAAAUUGUCAAGAAAGCCGAGAAUCAGACUCCGUAAAAUAUGGUAACAGUUCAAGGGACCGAUAUGCUACAACAGAUACUGCAAAAAACCGCAACAGAGGAUUGAGCAUCA"}, "B8": {"name": "chr7:115017934:115018035:+|3pUTR|ENSG00000135272|unk|FALSE|unique (ssRNA)", "RNA": "GGGAGUUCUACAGUCCGACGAUCUGAGAUGAAACGUAGUUUCUAGUUAUAUCAUUACUUAAAGGGCUUAAAAAGAAAAAACUUAGCAAACUUUUGAAUCUUUCUUUUAUUGCUAUUUACACAUACAUACACACAUACAAAACCCAACAGAGGAUUGAGCAUCA"}, "B9": {"name": "chr10:92030471:92030572:+|3pUTR|ENSG00000095564|unk|FALSE|unique (ssRNA)", "RNA": "GGGAGUUCUACAGUCCGACGAUCUAUUUUUUUAUUAACUAUUUAUUUGCUAGUUCCAUAAACCAGCUCUUUAACAUAGCUUAUAGUAAUUGAUAUUUUCUUAGAAUAAGUACAGAGCAAUAUAUCAUUAAAGGGCUAUGAAGGCAACAGAGGAUUGAGCAUCA"}, "B10": {"name": "chr11:69653362:69653473:+|3pUTR|ENSG00000110092|msi1_unk|FALSE|overlapping (ssRNA)", "RNA": "GGGAGUUCUACAGUCCGACGAUCACUGCCAUGUACUAGUUUUAGUUUUCUCUUAGAACAUUGUAUUACAGAUGCCUUUUUUGUAGUUUUUUUUUUUUUUAUGUGAUCAAUUUUGACUUAAUGUGAUUACUGCUCUAUUCCAAACAACAGAGGAUUGAGCAUCA"}, "B11": {"name": "chr10:92030471:92030572:+|3pUTR|ENSG00000095564|unk|total|mutant (ssRNA)", "RNA": "B9 RNA with U50C, A51C, U76C, A77C, U83C, A84C, U101C, A102C"}, "B12": {"name": "chr19:9526975:9527076:-|3pUTR|ENSG00000130818|unk|FALSE|unique (ssRNA)", "RNA": "GGGAGUUCUACAGUCCGACGAUCCCUCUCAGACCUUCCAUCAUUACUAUAUUUCACUUUUAUGCCUAUAAACACACACAAAUUAGCAUAUGUAAUCUAAUACAUUGUAGCUAUUUUUCAGAAGUUAUCAGAUCAAUUAAGUAUCAACAGAGGAUUGAGCAUCA"}, "B13": {"name": "ENSG00000136451:be:win_3351|3pUTR|ENSG00000136451|bound_else_gene|NA|bound_elsewhere_windowed (ssRNA)", "RNA": "GGGAGUUCUACAGUCCGACGAUCGAAGGCAACACAUUCCUACACUUUUAAUGUAUAUGUUUGUUAUAAUGUCCAUGUAAACAUGCCCUAUGUUUGUGCCUUUUAAUUAGUUUGUCUCAAUAAACAAAAUGUAGAGAAAAAUAUCAACAGAGGAUUGAGCAUCA"}, "B14": {"name": "chr17:44253117:44253371:-|CDS|ENSG00000004939|control|control|control (ssRNA)", "RNA": "GGGAGUUCUACAGUCCGACGAUCCAAACCUGAGCGCAAGAUGGUCAAGGGCUCCGGCUUCCACCUGGACCUGCUGCUGGUAGUAGGCAUGGGUGGGGUGGCCGCCCUCUUUGGGAUGCCCUGGCUCAGUGCCACCACCGUGCGCAACAGAGGAUUGAGCAUCA"}, "B15": {"name": "chr6:105096826:105097152:-|3pUTR|ENSG00000112276|msi1|FALSE|unique (ssRNA)", "RNA": "GGGAGUUCUACAGUCCGACGAUCACUUGCAACCUAGUUUUAAAAUACAUGAGGAUUUUAUGAAAGCUUUAUACAGACAUUUAUAGGAAACUCAUUCUUUGAUUUUAGGUGCCAUUUAAAUUGAUAACACUUACUUUAUAAAAACAACAGAGGAUUGAGCAUCA"}},
  "note": "Positions count from the first letter of the chain named. Whole data set: some 5,800 sequences, median “enrichment r” near 0.68, cut for the highest 2% near 11. The full list was thinned out, with the highest values kept by preference.",
  "data": [
    {"target": "T1, UNK ZnF1-6 (called full-length) (human, UniProt Q9C0B0 30-357)", "T1 sequence": "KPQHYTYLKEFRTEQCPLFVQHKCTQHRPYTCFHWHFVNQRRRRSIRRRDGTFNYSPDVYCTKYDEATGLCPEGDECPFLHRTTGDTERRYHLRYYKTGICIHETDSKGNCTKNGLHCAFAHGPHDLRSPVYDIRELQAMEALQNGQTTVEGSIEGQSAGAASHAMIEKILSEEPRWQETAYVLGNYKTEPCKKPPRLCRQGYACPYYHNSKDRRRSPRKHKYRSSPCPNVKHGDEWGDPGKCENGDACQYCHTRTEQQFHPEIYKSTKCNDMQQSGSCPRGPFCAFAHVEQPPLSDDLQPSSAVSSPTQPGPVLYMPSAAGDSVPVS", "experiment": "nsRBNS (natural sequence RNA bind-n-seq); RBNS binding buffer (assumed for nsRBNS): 25 mM Tris pH 7.5, 150 mM KCl, 3 mM MgCl2, 0.01% Triton X-100, 500 ug/ml BSA, 20 U/ml SUPERase-In, 4 C; UNK is unkempt and MSI1 is Musashi-1; names of the RNAs are library labels; protein concentration not given here; high values mean tight binding", "units": {"binding signal": "enrichment R"}, "values": [
      {"binder": "B1", "binding signal": 0.848},
      {"binder": "B2", "binding signal": 0.868},
      {"binder": "B3", "binding signal": 0.832},
      {"binder": "B4", "binding signal": 0.481},
      {"binder": "B5", "binding signal": 0.664},
      {"binder": "B6", "binding signal": 3.92},
      {"binder": "B7", "binding signal": 0.603},
      {"binder": "B8", "binding signal": 5.81},
      {"binder": "B9", "binding signal": 34.3},
      {"binder": "B10", "binding signal": 80.9},
      {"binder": "B11", "binding signal": 5.92},
      {"binder": "B12", "binding signal": 4.62},
      {"binder": "B13", "binding signal": 2.53},
      {"binder": "B14", "binding signal": 0.5},
      {"binder": "B15", "binding signal": 1.57}
    ]}
  ]
}
